High-throughput results as filed in PubChem.
In the library only some 4.2% were active in any assay of this set; here they are far more common.
Mtb bLac sens = beta-lactam sensitization of Mtb H37Rv; 330,000 compounds, 0.27% hits; inhibition, % at 25 µM; M. tuberculosis H37Rv growth with meropenem, percent inhibition;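 also: growth measured after seven days incubation then overnight dye step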
RecA intein inh = Mtb RecA intein splicing inhibition; P9WHJ3; cell-free RecA intein splicing, fluorescence; inhibition, % (no concentration beside the values); 290,000 compounds, 0.75% hits; AID 2221; in the data active = inhibition above about 30%
Target sequence (P9WHJ3 whole entry, looked up): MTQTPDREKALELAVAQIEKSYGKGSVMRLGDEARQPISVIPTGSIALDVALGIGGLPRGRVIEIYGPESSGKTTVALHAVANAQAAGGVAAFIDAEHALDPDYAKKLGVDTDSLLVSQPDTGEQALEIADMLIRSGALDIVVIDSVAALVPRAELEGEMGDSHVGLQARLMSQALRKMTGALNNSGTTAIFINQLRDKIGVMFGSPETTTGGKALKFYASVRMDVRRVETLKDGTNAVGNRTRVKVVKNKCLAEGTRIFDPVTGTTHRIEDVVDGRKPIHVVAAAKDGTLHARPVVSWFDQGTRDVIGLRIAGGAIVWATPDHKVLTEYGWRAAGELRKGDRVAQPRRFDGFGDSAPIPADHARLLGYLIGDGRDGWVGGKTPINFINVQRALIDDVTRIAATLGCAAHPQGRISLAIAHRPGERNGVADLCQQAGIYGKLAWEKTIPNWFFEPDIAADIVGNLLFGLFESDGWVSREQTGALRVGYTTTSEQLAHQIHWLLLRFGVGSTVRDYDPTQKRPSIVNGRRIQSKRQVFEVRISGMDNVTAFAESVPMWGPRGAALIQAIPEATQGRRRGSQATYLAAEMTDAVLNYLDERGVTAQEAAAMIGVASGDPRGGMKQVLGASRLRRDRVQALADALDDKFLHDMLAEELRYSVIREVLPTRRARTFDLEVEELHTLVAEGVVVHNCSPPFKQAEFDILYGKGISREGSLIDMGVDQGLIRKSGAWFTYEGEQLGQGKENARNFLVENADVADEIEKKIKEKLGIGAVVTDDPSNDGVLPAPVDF
CCHFV vOTU inh = blocks the CCHF virus ovarian tumor domain protease; 370,000 compounds, 0.55% hits; inhibition, % at 11.5 µM; CCHFV vOTU protease, Pep-AMC fluorescence; in the data active = inhibition above about 30%
FBA Mtb inh = inhibits M. tuberculosis FBA enzyme; purified M. tuberculosis FBA, fluorescence read-out; inhibition, % at 1 µM; 360,000 compounds, 2.3% hits; in the data active = inhibition above about 27%
GDH-TPI inh = inhibits GDH-TPI coupling enzymes, artifact for Mtb FBA screen | GDH-TPI coupled enzyme counterscreen, NADH absorbance | inhibition, % at 4.8 µM | 360,000 compounds, 1.2% hits | AID 588335; in the data active = inhibition above about 30%
GFP chromo cs = counter-screen GFP chromophore formation inhibition. shares compounds with RecA intein inh. cell-free GFP chromophore formation, fluorescence. EC50, µM. 2,100 compounds, 83% hits
Large screens that a line does not name were inactive (follow-up assays come after a bar, where shown). Unless noted, no rule for the calls is given here.

CC(C)(C)c1cc(C(c2cccnc2)N2CCN(CCO)CC2)cc(C(C)(C)C)c1O (stereo not given)	RecA intein inh 38 | GFP chromo cs 35
Cc1ccc2c(c1)C(CS(=O)(=O)NCCc1ccccc1)NC2 (stereo not given)	none (no result: Mtb bLac sens, RecA intein inh, FBA Mtb inh, GDH-TPI inh)
COC(=O)c1ccc(C(=O)OC)c(NC(=S)N2CCC(C)CC2)c1	none
CC1CCN(Cc2cc(=O)oc3cc4c(cc23)CCCC4)CC1	none
COc1ccc(/C=N/Nc2cc(C)nc(-n3nc(C)cc3C)n2)cc1	none
O=S(=O)(NCc1cn(Cc2ccccc2)nn1)c1ccccc1Br	none (no result: Mtb bLac sens, RecA intein inh, FBA Mtb inh, GDH-TPI inh)
CCOC(=O)/C(C#N)=C/c1cccc(C)c1	none
CC(C)(C)c1[nH]nc2c1C(c1ccco1)C(C#N)=C(N)O2 (stereo not given)	RecA intein inh 41.3 | GFP chromo cs 2.83
Cc1[nH][nH]c(=O)c1C(c1ccc(Br)cc1)c1c(C)[nH][nH]c1=O	RecA intein inh 98 | GFP chromo cs 0.81
CCSc1nc(N)c(C#N)c(-c2ccco2)c1C#N	none
CC(C)N(c1ccccc1)c1ccc(NC(=O)CCl)cc1	RecA intein inh 50.5 | GFP chromo cs 8.67
O=C(N[C@H](C(=O)N1CCC[C@H]1C(=O)NCc1ccccc1)C1CCCCC1)c1ccc(Cl)c(Cl)c1	none (no result: Mtb bLac sens, RecA intein inh, FBA Mtb inh, GDH-TPI inh)
Brc1ccc(-c2nn3c(-c4ccccc4)nnc3s2)o1	none (no result: Mtb bLac sens, RecA intein inh, FBA Mtb inh, GDH-TPI inh)
CCOC(=O)[C@]12CCCC3=C1N(CCC3)C(=O)[C@@H](CC(=O)NCc1ccccc1)C2	none (no result: Mtb bLac sens, RecA intein inh, FBA Mtb inh, GDH-TPI inh)
Cc1[nH]n(-c2ncc(-c3ccccc3)s2)c(=O)c1C(c1ccc(Br)cc1)C(C#N)C#N (stereo not given)	none
COC1(OC)C(/C=C/c2ccc(Cl)cc2)C(C#N)(C#N)C1(OC)OC (stereo not given)	RecA intein inh 73.2 | GFP chromo cs inactive
Cc1ccc(SCc2[nH]nc3c2C2(CCSCC2)C(C#N)=C(N)O3)cc1	RecA intein inh 60.1 | GFP chromo cs 16.3
CC(=O)NC1CC2CCCC(C1)N2CC(=O)N1CCCc2ccccc21 (stereo not given)	none
COc1ccc(C(=O)c2c(C(F)(F)F)oc3c2C(=O)c2ccccc2C3=O)cc1OC	RecA intein inh 66.8, CCHFV vOTU inh 63.6 | GFP chromo cs 11.4
O=C(OCn1ncc(Cl)c(Cl)c1=O)c1ccccc1Cl	RecA intein inh 89 | GFP chromo cs 5.2
COc1ccc(CS(=O)(=O)/C(Cl)=C(/Cl)C(=O)Nc2ccc(OC)nc2)cc1	RecA intein inh 78 (no result: CCHFV vOTU inh) | GFP chromo cs 9.7
Cc1ccc(N=Nc2c(C)[nH][nH]c2=O)c(C)c1	none
O=C(OCn1ncc(Cl)c(Cl)c1=O)c1ccc(F)cc1	RecA intein inh 75 (no result: CCHFV vOTU inh, FBA Mtb inh, GDH-TPI inh) | GFP chromo cs 8.1
Cc1ccc(-c2[nH]nc3c2C(C)C(C#N)=C(N)O3)cc1 (stereo not given)	RecA intein inh 88.2 | GFP chromo cs 0.496
O=c1[nH]cc(N=Cc2cc(Cl)cc(Cl)c2O)c(=O)[nH]1	RecA intein inh 77 | GFP chromo cs 13
Cc1ccc(-n2c(SCC(=O)c3ccccc3Cl)nnc2-c2cnccn2)cc1	none (no result: Mtb bLac sens, RecA intein inh, FBA Mtb inh, GDH-TPI inh)
CCN(C(=O)c1ccc2c(Cl)c3c(nc2c1)CCC3)c1ccc(C)c(C)c1	RecA intein inh 30 | GFP chromo cs 9.1
O=[N+]([O-])c1cc([N+](=O)[O-])c2oc(-c3ccccc3)c(Br)c2c1O	RecA intein inh 30 (no result: Mtb bLac sens, CCHFV vOTU inh) | GFP chromo cs inactive
Nc1cccc2c(O)cccc12	RecA intein inh 56 | GFP chromo cs 37
COc1ccc(C2NC(c3ccc(OC)cc3OC)C(C)C(=O)C2C)c(OC)c1 (stereo not given)	RecA intein inh 51 | GFP chromo cs inactive
O=C(NNC(=O)c1ccc2ccccc2c1O)c1ccccc1Cl	RecA intein inh 35 | GFP chromo cs inactive
O=C(CCS(=O)(=O)c1cc2c(cc1Br)CCN2C(=O)C1CC1)N1CCN(c2ccccn2)CC1	none (no result: Mtb bLac sens, RecA intein inh, FBA Mtb inh, GDH-TPI inh)
CC1(C(=O)NS(=O)(=O)c2ccc(Cl)cc2)CCN1C(=O)C1(c2ccc(Cl)cc2)CC1 (stereo not given)	none (no result: Mtb bLac sens, RecA intein inh)
CC(=O)C1=C(C)NC(SCC(N)=O)=C(C#N)C1CC(C)C (stereo not given)	none
CN(C)C(=O)N1CCN(S(=O)(=O)c2ccc3ccccc3c2)CC1	none (no result: RecA intein inh)
COC(=O)COc1ccc(C(c2c(C)[nH][nH]c2=O)c2c(C)[nH][nH]c2=O)cc1	RecA intein inh 98 | GFP chromo cs 0.69
Cc1ccccc1Cn1cc(COC(=O)NCCc2ccccc2)nn1	none (no result: Mtb bLac sens, RecA intein inh, FBA Mtb inh, GDH-TPI inh)
COc1c(C)cc(C(=O)C2CCCN(C3CCOCC3)C2)cc1C (stereo not given)	none
CC(C)CNc1cccc2c1S(=O)(=O)N[C@@H](CC(C)C)CO2	none (no result: Mtb bLac sens, RecA intein inh, FBA Mtb inh, GDH-TPI inh)
COC(=O)c1ccc(CN2CC3CC(c4ccccc4)N4CCCC34C2=O)cc1 (stereo not given)	none (no result: Mtb bLac sens, RecA intein inh, FBA Mtb inh, GDH-TPI inh)
CN(C)/C=C/C(=O)/C=C/c1ccc(Cl)cc1Cl	none
CC(C)(C)c1csc(Sc2ccc([N+](=O)[O-])cn2)n1	RecA intein inh 32 | GFP chromo cs 9.2
CCOC(=O)N(C)[C@H]1C[C@H]2c3[nH]c4c(-c5ccc6c(c5)OCO6)cccc4c3CCN2C(=O)[C@H]1[C@H](C)O	none (no result: Mtb bLac sens, RecA intein inh, FBA Mtb inh, GDH-TPI inh)
N#CCCn1[nH]c(-c2ccccc2)cc1=O	RecA intein inh 97 | GFP chromo cs 5.1
O=C(NCCCO)/C(=C/c1ccc(-c2cccc([N+](=O)[O-])c2)o1)NC(=O)c1ccccc1	none
COc1ccc(NC(=O)/C(Cl)=C(/Cl)S(=O)Cc2ccccc2)cn1 (stereo not given)	RecA intein inh 78 | GFP chromo cs 6.6
O=C(CCCCCn1c(=S)[nH]c2ccc(N3CCOCC3)cc2c1=O)NCc1ccc(Cl)cc1	none
O=C(Nc1ccc(Cl)c(S(=O)(=O)N2CCCCC2)c1)c1cccnc1	none (no result: RecA intein inh)
COc1cc(C(c2c(C)[nH][nH]c2=O)c2c(C)[nH][nH]c2=O)ccc1OCc1ccc([N+](=O)[O-])cc1	RecA intein inh 95 | GFP chromo cs 0.35
COc1ccc(CSc2nncn2N)cc1Br	none
Cn1cnc([N+](=O)[O-])c1NC(C)(C)C	none
COC(=O)CCSc1cc(NCCOC(C)=O)c([N+](=O)[O-])c2nonc12	RecA intein inh 54 | GFP chromo cs 24
CSc1nc(-c2ccc(Cl)cc2)nn1C(=O)c1ccco1	RecA intein inh 38 | GFP chromo cs inactive
Cc1ccc(N(C(=O)CNC(=O)c2ccco2)C(C(=O)NC2CCCCC2)c2cccnc2)cc1C (stereo not given)	none
O=C(NCCc1ccccc1)C(c1cccs1)N(C(=O)CCl)c1ccc(Cl)cc1 (stereo not given)	RecA intein inh 74 | GFP chromo cs 0.51
CCCCc1ccc(NC(=O)COCC)cc1	none
